PfHsp90 yeast 2: inhibits growth of yeast expressing Plasmodium falciparum Hsp90. S. cerevisiae expressing PfHsp90, BacTiter-Glo ATP, 48 h; yeast lacking PDR1 and PDR3 efflux regulators. inhibition, % at 9.4 µM. 0.32% of 310,000 active. AID 504621;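 active = every replicate shows inhibition above about 80%, whatever the replicate mean, limit read from the data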
tim23-1 inh: inhibits growth of tim23-1 mutant yeast; S. cerevisiae tim23-1 growth, BacTiter-Glo luminescence, 24 h; inhibition, % at 20 µM; 1.3% of 330,000 active; AID 463212;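 active = growth inhibition of the mutant yeast at or above 50%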;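 also: temperature-sensitive mutant grown at 25 °C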
NALP3 yeast inh: NALP3 inhibition in yeast; Yeast reconstituted NLRP3/ASC/caspase-1, beta-gal luminescence, 24 h; inhibition, % at 10 µM; 0.39% of 330,000 active;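 active = inhibition of 50% or more; inactive = inhibition below 50%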
TIM10 inh: inhibits growth of TIM10 yeast strain; 1.4% of 330,000 active; inhibition, % at 10 µM; S. cerevisiae TIM10 strain growth, BacTiter-Glo luminescence, 24 h; AID 463195;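 active = inhibition of 40% or more at the single tested concentration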;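 also: wild-type TIM10 isogenic control strain grown at permissive 25 °C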
tim10-1 inh: tim10-1 yeast growth inhibition; 2.2% of 330,000 active; inhibition, % at 20 µM; S. cerevisiae tim10-1 ts strain growth, BacTiter-Glo, 24 h; AID 463190;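 active = inhibition of at least 40%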;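 also: mutant grown at 25 °C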
NALP1 inh: inhibitors of NALP1 inflammasome in yeast | inhibition, % at 10 µM | 0.61% of 280,000 active | S. cerevisiae NALP1/ASC/caspase-1 growth, X-gal OD620, 72 h; in the data active = inhibition mostly above about 24%, no sharp cut-off; inactive = mostly below about 32%
tim23-1 conf: confirmation of tim23-1 mutant yeast growth inhibitors | inhibition, % at 20 µM | S. cerevisiae tim23-1 growth, BacTiter-Glo luminescence, 24 h | 83% of 4,400 active | shares compounds with tim23-1 inh;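 active = inhibition above about 39% in either of two replicate wells at 20 µM, limit read from the data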;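 also: temperature-sensitive tim23-1 mutant grown at 25 °C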
Hits are given with their value; n = inactive; x = not tested or not shown. Only some compounds are listed: those with a hit (about 4.1% of all), similar ones and a draw of the others.

SMILES	PfHsp90 yeast 2	tim23-1 inh	NALP3 yeast inh	TIM10 inh	tim10-1 inh	NALP1 inh	tim23-1 conf
CC(C)N(Cc1ccccc1)C(=O)CN1C(=O)NC2(CCCCCC2)C1=O	x	n	n	n	n	x	x
O=C(c1cc(-c2ccc(O)cc2)on1)N1CCc2ccccc2C1	n	72	n	n	n	n	56
C=CCNC(=O)N1CCc2[nH]c3ccc(F)cc3c2C1	n	n	n	n	n	n	x
CCc1ccc(NC(=O)/C(C#N)=C/c2ccncc2)cc1	n	74.0	n	n	n	n	66.3
CNC(=O)C(=O)Nc1ccc2c(c1)N(S(=O)(=O)c1cccs1)CCC2	x	n	n	n	n	x	x
O=C(NN1C(=O)c2cc(Br)ccc2NC1c1cc(Br)cc(Br)c1O)c1ccncc1 (stereo not given)	n	67.7	n	n	n	57.3	74.0
N=c1c2c(-c3ccccc3)c(-c3ccccc3)n(Cc3ccco3)c2ncn1Cc1ccccc1	n	86	n	n	n	n	59
COC(=O)c1ccc(-n2c(C)cc(C(=O)CCl)c2C)cc1	n	52	n	n	n	n	n
O=C(Nc1ccc(Br)c(Cl)c1)C1CC1	x	62.6	n	n	n	45.0	55.9
COC(=O)[C@H](Cc1ccccc1)N1C/C=C\COc2c(Cl)cc(Cl)cc2S1(=O)=O	n	52	x	n	n	x	n
Nc1cc(-c2ccccc2)nn1Cc1ccc(Cl)cc1	n	50.4	n	n	n	n	n
CCCc1nnc(SCC(=O)Nc2ccccc2Cl)n1CC1CCCO1 (stereo not given)	n	n	n	n	n	n	x
NC(=O)SCC(=O)Nc1cccc(Cl)c1	n	n	n	n	n	n	x
CC(=O)NCCc1ccc(C(=O)CSc2nnc(C3CC3)n2C2CC2)cc1	x	n	n	n	n	x	x
O=C(Nc1ccccc1Cl)c1cccc(NC(=O)c2cccs2)c1	n	59	n	n	n	n	63
CCCCN1Cc2ccccc2Oc2cc(Br)ccc2S1(=O)=O	n	50.6	x	n	n	x	n
O=C(CCCN1C(=O)/C(=C/c2ccccc2Cl)SC1=S)N1CCCC1	n	50.9	n	n	n	n	55.8
Cc1cccc(/C=N/NC(=O)c2c(-c3ccccc3)noc2C)c1O	n	53.3	n	n	n	n	51.0
Cc1cccc(/C=N/NC(=O)c2ccccc2OCc2cccc(Br)c2)n1	n	51.5	n	n	n	n	55.4
COC(=O)C1CN(C(=O)COc2cc(C)cc(C)c2)c2ccccc2O1 (stereo not given)	n	n	n	n	n	n	x
CCOc1ccc(C(C)=O)cc1COC(=O)CNC(=O)C12CC3CC(CC(C3)C1)C2	n	50	n	n	n	x	n
Cn1cnc(S(=O)(=O)NCc2ccc(Br)cc2)c1	n	n	n	n	n	n	x
CC(Cc1ccccc1)NC(=O)c1cc2ccccc2o1 (stereo not given)	n	51	n	n	n	n	53
COc1ccc(OC)c(-c2csc(NC(=O)Cc3ccc(F)cc3)n2)c1	n	54.5	n	n	n	n	43.0
O=C(Nc1cccc(NC(=O)c2cccs2)c1)c1ccc(Br)o1	n	61	n	n	n	n	72
SMILES	PfHsp90 yeast 2	tim23-1 inh	NALP3 yeast inh	TIM10 inh	tim10-1 inh	NALP1 inh	tim23-1 conf
CN(CC(=O)N1CCN(Cc2ccccc2)CC1)C(=O)Cc1ccc(Cl)c(Cl)c1	n	n	n	n	n	x	x
O=C(COC(=O)c1ccc(O)cc1)c1ccc2c(c1)OCCO2	x	59.8	n	n	n	x	n
CC(CCC(=O)O)C1CCC2C3CCC4C[C@H](O)CCC4(C)C3CC(=O)C12C (stereo not given in full)	n	n	n	n	n	n	x
Cc1ccc(NC(=O)c2ccc(S(=O)(=O)N3CCCCC3)cc2)nc1	n	n	n	n	n	x	x
CC(=O)c1cccc(NC(=O)c2cc(=O)[nH]c3ccc(S(=O)(=O)N4CCOCC4)cc23)c1	n	n	n	n	n	x	x
COc1ccc(NC(=O)CN2C(=O)NC(c3ccccc3)(c3ccccc3)C2=O)cc1OC	n	n	n	n	n	n	x
Cc1ccc(C)c(NC(=S)N/N=C2\CCc3ccccc32)c1	n	n	n	n	n	x	x
CN(C)c1ccc(C(C(=O)NC2CCCC2)N(C(=O)c2csnn2)C2CC2)cc1 (stereo not given)	n	n	n	n	n	n	x
N#C/C(=C\c1ccccc1)C(=O)Nc1ccccn1	n	53.1	n	n	n	n	n
C/C=C/c1ccc(OCCOc2cc(C=O)ccc2OC)c(OC)c1	n	57	n	n	n	n	67
Cc1nc2ccc(S(=O)(=O)Nc3cc(-c4nc5cccnc5s4)ccc3C)cc2s1	n	60	n	n	n	n	55
CCOc1ccc(/C=C/c2c([N+](=O)[O-])c(=O)n(C)c(=O)n2C)cc1	n	n	n	n	n	n	x
CC(=O)c1ccc(NC(=O)CSc2cn[nH]n2)cc1	n	n	n	n	n	n	x
Cc1nc2ccc(C(=O)OCC(=O)N(C)c3ccccc3)cc2nc1C	n	n	n	n	n	x	x
OCc1cn(-c2ccccc2)nc1-c1ccc(Br)cc1	n	67	n	n	n	n	n
NC(=S)NNc1cc(Cl)cc(Cl)c1	n	58	n	n	n	n	70
O=C(Cc1cccc(NC(=O)C2CCN(C(=O)c3ccccc3)CC2)c1)Nc1cccc(C(=O)N2CCCC2)c1	n	n	n	n	n	x	x
O=C(O)c1ccc(N=Cc2c(O)ccc3ccccc23)cc1	n	58	n	n	n	n	56
O=C(/C(=C/O)N=Nc1ccccc1)c1ccncc1	x	56	n	n	n	n	n
Cc1cc2cc(CN(CC3CCCO3)C(=S)Nc3ccccc3)c(=O)[nH]c2cc1C (stereo not given)	n	54.7	n	n	n	n	49.6
Cc1ccc(NC(=O)COC(=O)C2CCC2)cc1S(=O)(=O)N1CCCCC1	n	n	n	n	n	x	x
O=C1/C(=C\c2cccnc2)Sc2ccccc21	n	52.9	n	n	n	x	58.9
COc1ccc2c(c1)CC/C(=C\c1ccc(OC)c(Cn3cccn3)c1)C2=O	x	n	n	n	n	n	x
Cc1cccc(-n2c(SCC(N)=O)nc3c(c2=O)C2(CCCC2)Cc2ccccc2-3)c1	n	54.2	n	n	n	n	46.7
COc1ccc2nc(Nc3ccccc3)sc2c1	n	56	n	n	n	n	n
Cc1cc2nc(NCCCO)n(CC(=O)c3cc(C(C)(C)C)c(O)c(C(C)(C)C)c3)c2cc1C	n	n	n	n	n	x	x
COc1cc(/C=C(\C#N)c2nc3ccccc3[nH]2)ccc1Oc1ccc([N+](=O)[O-])cn1	n	57.6	n	n	n	n	n

Bioassay records as filed in PubChem BioAssay.
